# Results taken from PubChem BioAssay (NCATS).
# Results filed as inconclusive are left out. More than one record can exist for a structure, and the calls need not agree. The source made the active and inactive calls. Calls follow the shape of the dose curve; as a rule, active = well fitted inhibition curve with a large enough effect in the repeat runs; inconclusive = weak or mixed curves; inactive = no such curve, though single readings can be large or run the other way.
# Molecular target: Cytochrome P450 3A4 (Homo sapiens) (UniProt P08684)
# Sequence (P08684 whole entry, looked up): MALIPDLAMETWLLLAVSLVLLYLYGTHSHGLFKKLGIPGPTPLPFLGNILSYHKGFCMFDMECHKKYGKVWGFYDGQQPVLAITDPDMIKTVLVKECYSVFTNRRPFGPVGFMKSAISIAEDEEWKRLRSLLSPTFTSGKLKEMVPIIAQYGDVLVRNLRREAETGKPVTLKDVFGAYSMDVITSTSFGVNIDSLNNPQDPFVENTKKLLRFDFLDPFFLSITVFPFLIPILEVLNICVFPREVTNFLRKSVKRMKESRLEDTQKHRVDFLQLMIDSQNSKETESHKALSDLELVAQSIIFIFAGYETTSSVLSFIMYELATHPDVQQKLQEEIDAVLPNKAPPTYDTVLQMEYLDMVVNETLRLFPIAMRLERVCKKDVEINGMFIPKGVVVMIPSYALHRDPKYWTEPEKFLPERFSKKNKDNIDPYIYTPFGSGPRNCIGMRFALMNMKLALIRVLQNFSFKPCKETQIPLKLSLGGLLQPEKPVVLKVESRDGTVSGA
# Assay: Cytochrome P450 family 3 subfamily A member 4 (CYP3A4) small molecule antagonists: luciferase qHTS assay (AID 1645841); also: nearly all actives have a fitted effect of over 45% in size
# Settings: P450-Glo CYP3A4 enzyme assay, luciferin luminescence; series mostly up to 57.4 µM; activity change, negative = inhibition: at the top concentration
# Outline: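 Luminescent CYP3A4 activity readout: compounds plus enzyme-substrate mix 10 min at room temperature, reaction started with NADPH regenerating system for 1 h, stopped with detection reagent, read after 20 min. Ketoconazole served as control.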
row,SMILES,"activity change, negative = inhibition"
1,CC(=O)O[C@]1(C(C)=O)CC[C@H]2[C@@H]3C[C@H](C)C4=CC(=O)CC[C@]4(C)[C@H]3CC[C@@]21C,31.8% (inactive)
2,CN1CCC(=C2c3ccccc3Sc3ccccc32)CC1,23.9% (inactive)
3,CCOC(=O)COc1ccc2c(C)c(CCN(CC)CC)c(=O)oc2c1Cl,33% (inactive)

# Molecular target: Cytochrome P450 2C9 (Homo sapiens) (UniProt P11712)
# Sequence (P11712 whole entry, looked up): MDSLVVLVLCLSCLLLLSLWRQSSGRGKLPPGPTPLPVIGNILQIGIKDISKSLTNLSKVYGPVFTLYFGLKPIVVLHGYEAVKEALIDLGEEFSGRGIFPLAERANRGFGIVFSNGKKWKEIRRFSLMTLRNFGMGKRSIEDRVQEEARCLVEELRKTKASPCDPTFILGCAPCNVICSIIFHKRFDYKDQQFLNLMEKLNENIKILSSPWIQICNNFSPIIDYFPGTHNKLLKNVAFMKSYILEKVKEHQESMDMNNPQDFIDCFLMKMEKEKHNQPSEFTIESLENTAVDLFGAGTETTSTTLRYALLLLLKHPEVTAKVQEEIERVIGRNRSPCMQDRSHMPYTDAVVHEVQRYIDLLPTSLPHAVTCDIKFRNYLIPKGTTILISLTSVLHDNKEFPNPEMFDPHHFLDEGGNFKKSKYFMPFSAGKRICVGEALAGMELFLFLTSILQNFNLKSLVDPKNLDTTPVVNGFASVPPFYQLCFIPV
# Assay: Cytochrome P450 family 2 subfamily C member 9 (CYP2C9) small molecule antagonists: luciferase biochemical (cell-free) qHTS assay (AID 1645842); also: nearly all actives have a fitted effect of over 55% in size; also: potency is read from the fitted curve at half-maximal effect; as to activity change, negative = inhibition: % is scaled to controls: 0 for no effect and ±100 for the full control effect
# Settings: P450-Glo CYP2C9 enzyme assay, luciferin luminescence; series mostly up to 57.4 µM; activity change, negative = inhibition: at the top concentration
# Outline: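 P450-Glo CYP2C9 system: proluciferin substrate with enzyme in mix containing 0.4% BSA, 10 min at room temperature, then NADPH regeneration solution added and incubated 1 h at 37C. Detection reagent stopped reaction; luminescence read after 20 min as RLU.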
SMILES,"activity change, negative = inhibition",Potency
NC[C@H]1O[C@H](O[C@H]2[C@H](O[C@@H]3O[C@H](CO)[C@@H](O)[C@H]3O)C(O)[C@H](N)C[C@@H]2N)[C@H](N)[C@@H](O)[C@@H]1O (stereo partly drawn),8.72% [at 11.5 µM] (inactive),
COc1cccc(CCc2ccccc2OCC(CN(C)C)OC(=O)CCC(=O)O)c1 (stereo not drawn),3.27% (inactive),
CCCCOc1cc(C(=O)NCCN(CC)CC)c2ccccc2n1,-6.26% (inactive),
COc1cc2c(cc1OC)[C@@H]1CC(=O)[C@@H](CC(C)C)CN1CC2,,15.5 µM (active)
NC(CO)(CO)CO,15.3% (inactive),
CCOC(=O)/C=C(C)/C=C/C=C(C)/C=C/c1c(C)cc(OC)c(C)c1C,,7.76 µM (active)
OC[C@H]1O[C@H](O[C@]2(CCl)O[C@H](CCl)[C@@H](O)[C@@H]2O)[C@H](O)[C@@H](O)[C@H]1Cl,-3.76% (inactive),
CC(=O)O[C@]1(C(C)=O)CC[C@H]2[C@@H]3C[C@H](C)C4=CC(=O)CC[C@]4(C)[C@H]3CC[C@@]21C,,3.09 µM (active)
O=c1[nH]c(=O)n([C@H]2CCCO2)cc1F,-0.256% (inactive),
CC1(C)O[C@@H]2C[C@H]3[C@@H]4C[C@H](F)C5=CC(=O)CC[C@]5(C)[C@H]4[C@@H](O)C[C@]3(C)[C@]2(C(=O)CO)O1,5.41% (inactive),
Cc1cccn2c(=O)c(-c3nnn[nH]3)cnc12,7.16% [at 23.9 µM] (inactive),
NCCC(O)(P(=O)(O)O)P(=O)(O)O,14.9% (inactive),
CN1CCC(=C2c3ccccc3Sc3ccccc32)CC1,5.74% (inactive),
CCN1CCCC1=O,10.7% (inactive),
O=C(N/N=C/c1ccccc1O)c1ccncc1,,4.36 µM (active)
CC(C)(C)NC(=O)[C@@H]1CN(Cc2cccnc2)CCN1C[C@@H](O)C[C@@H](Cc1ccccc1)C(=O)N[C@H]1c2ccccc2C[C@H]1O,-32% (inactive),
CCCCS(=O)(=O)N[C@@H](Cc1ccc(OCCCCC2CCNCC2)cc1)C(=O)O,0.28% (inactive),
CCCCc1nc(Cl)c(CO)n1Cc1ccc(-c2ccccc2-c2nn[nH]n2)cc1,,2.68 µM (active)

SMILES,"activity change, negative = inhibition",Potency
Nc1ccc(/C=C/c2ccc(N)cc2S(=O)(=O)O)c(S(=O)(=O)O)c1,13.7% [at 0.91 µM] (inactive),
C[C@H](O)C(=O)Nc1c(I)c(C(=O)NC(CO)CO)c(I)c(C(=O)NC(CO)CO)c1I,-2.28% (inactive),
OCc1ccccc1O,4.88% (inactive),
COc1cc(/C=C/C(=O)O[C@H]2CC[C@]34C[C@]35CC[C@]3(C)[C@@H]([C@H](C)CCC=C(C)C)CC[C@@]3(C)[C@@H]5CC[C@H]4C2(C)C)ccc1O,13.5% (inactive),
NC[C@H]1O[C@H](O[C@H]2[C@H](O)[C@@H](O[C@H]3O[C@H](CO)[C@@H](O)[C@H](N)[C@H]3O)[C@H](N)C[C@@H]2N)[C@H](N)[C@@H](O)[C@@H]1O,19.4% [at 23.9 µM] (inactive),
CC(=O)Nc1c(I)cc(I)c(C(=O)O)c1I,-15.9% (inactive),
CCOC(=O)COc1ccc2c(C)c(CCN(CC)CC)c(=O)oc2c1Cl,4.1% (inactive),
O=C1OC2(c3ccc(O)cc3Oc3cc(O)ccc32)c2ccccc21,-22.9% (inactive),
CCOC(=O)n1ccn(C)c1=S,0.367% (inactive),
CCCCOc1ccc(OCCCN2CCOCC2)cc1,-17.7% (inactive),
CC(C)(C(=O)c1cccnc1)c1cccnc1,1.18% (inactive),
COC(=O)C1=C(C)NC(C)=C(C(=O)O[C@@H]2CCCN(Cc3ccccc3)C2)[C@@H]1c1cccc([N+](=O)[O-])c1,,0.195 µM (active)
Cc1nc2n(c(=O)c1CCN1CCC(c3noc4cc(F)ccc34)CC1)CCC[C@H]2O,,inactive
O=c1ccc2ccccc2o1,6.47% (inactive),
CCOc1ccc2nc3cc(N)ccc3c(N)c2c1,15.7% (inactive),
CN(C)CCOc1ccccc1Cc1ccccc1,0.881% (inactive),
CCOC(=O)[C@H](CCc1ccccc1)N[C@@H](C)C(=O)N1Cc2ccccc2C[C@H]1C(=O)O,,6.92 µM (active) and inactive
